# Values joined by “and” are separate entries in the source; they are usually repeats but may differ in a detail not shown here. Identical values can stand only once. About 1,500 (0.65%) of roughly 230,000 compounds were called active.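 How the source made its calls: active means pattern-corrected inhibition of lipid staining of at least 50% with the nuclear-stain viability signal not falling by more than 50%; inactive means the rest, inconclusive results apart.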 What follows is part of a selection rich in actives, with near analogues and random picks from the rest.
# Assay: TAG lipid buildup reduction in H9c2 cells – cell-based, uHTS, fluorescence, primary screen (AID 651582);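 on inhibition: 0% = DMSO wells and 100% = triacsin C control wells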
# Conditions: Nile Red lipid (TAG) fluorescence, at 12.5 µM, cells loaded with 200 µM oleic acid; DAPI nuclei signal change (viability), lower = more cytotoxic: measured here: DAPI nuclei count viability; inhibition: stronger effect = higher value
Structure (SMILES),"DAPI nuclei signal change (viability), lower = more cytotoxic",inhibition
O=C(CN1CCN(Cc2ccccc2)CC1)NC(c1ccccc1)c1ccccc1,4.91%,-87.5% (inactive)
CCNC(=O)C1(C)CCCN(C(=O)c2c(C)noc2C)C1 (centres undefined),4.88%,-5.1% (inactive)
COc1cc(OC)c2ccc(=O)oc2c1C(CCN1CCN(c2ccccc2)CC1)c1ccc2c(c1)OCO2 (centres undefined),10.1%,25.2% (inactive)
Cc1onc(-c2c(F)cccc2Cl)c1C(=O)OCC(=O)N1C(C)CCCC1C (centres undefined),-2.4%,8.89% (inactive)
O=C(Nc1ccc(Br)cn1)c1ccc([N+](=O)[O-])o1,-72.2%,83.9% (inactive)
COc1ccc(C(O)c2nc(-c3ccc(OC)nc3)cs2)cc1 (centres undefined),4.55%,-44.6% (inactive)
c1ccc(Cn2nnc3c(NCC4CC4)ncnc32)cc1,-8.3%,23.9% (inactive)
COc1cccc(CNc2nc3cc(-c4csc5ccccc45)sc3c(=O)n2C)c1,4.67%,6.4% (inactive)
CCc1nc2ccc(C(=O)Nc3cccc(OC)c3)cn2c1N(CCC(C)C)CCN(C)C,0.0295%,33.9% (inactive)
COc1ccc(N2CCN(Cc3cc(=O)oc4ccc5ccccc5c34)CC2)cc1,4.7%,7.86% (inactive)
COc1ccc(C(CNC(=O)c2cccc(S(=O)(=O)Nc3ccc(Br)cc3)c2)N(C)C)cc1 (centres undefined),7.9%,-15.7% (inactive)
COc1ccc(C(=O)Nc2nc(-c3ccc(OC)cc3)c(-c3ccc([N+](=O)[O-])cc3)s2)cc1,-4.41%,61.8% (active)
CCOC(=O)C1(C)CCCN(C(=O)c2ccc(N(C)C)cc2)C1 (centres undefined),5.71%,-6.89% (inactive)
O=C(CN1C(=O)NC2(CCOc3ccccc32)C1=O)Nc1cccc([N+](=O)[O-])c1 (centres undefined),-0.437%,29.8% (inactive)
CC1C(=O)N(Cc2cn(CC3CCCCC3)nn2)CCS(=O)(=O)N1Cc1ccc(-c2cccc(N(C)C)c2)cc1 (centres undefined),-0.553%,-17.1% (inactive)
CCCCN(C=O)c1c(CC)nc2c(OCc3ccccc3C(=O)OC)cccn12,-7.9%,4.1% (inactive)
COc1ccc(Nc2cc(=O)oc3ccccc23)cc1,-14.8%,52.3% (active)
COc1ccc(OC)c(NC(=O)C2CCCN2S(=O)(=O)c2ccc3c(c2)CC(C)N3C(C)=O)c1 (centres undefined),-10.6%,-4.08% (inactive)
Cc1ccc(/C=N/NC(=S)Nc2cccc(S(=O)(=O)N(C)C)c2)o1,-39%,65.8% (active)
COc1ccccc1NC1=NC(c2ccc(Cl)cc2)N=C(N)N1 (centres undefined),-23.4%,58.3% (active)
CCCCc1ccc(S(=O)(=O)NC(=O)C2(C)CCN2C(=O)c2c(C)noc2C)cc1 (centres undefined),2.79%,0.354% (inactive)
c1ccc2cc3c(NCCN4CCOCC4)ccnc3cc2c1,65.1%,70.1% (active)
CCN(C(=O)COC(=O)c1cc(S(=O)(=O)N2CCc3ccccc32)ccc1OC)C1CCS(=O)(=O)C1 (centres undefined),-4.55%,3.02% (inactive)
O=C(CN1C(=O)NC2(CCCCCC2)C1=O)NCc1ccc(F)cc1,0.843%,-2.12% (inactive)
Cc1cccc(-c2cnc(C(O)c3ccc4ccccc4c3)[nH]2)c1 (centres undefined),0.713%,-12.6% (inactive)
COc1cc(C#Cc2ccc3cc(CCCO)oc(=O)c3c2)cc(OC)c1,-19.9%,46.6% (inactive)
CCN1C(=O)/C(=C2/Sc3ccccc3N2CCCS(=O)(=O)O)SC1=S,12.7% and -2.03%,-9.06% (inactive) and 5.16% (inactive)
